Results filed as inconclusive are left out. Active and inactive are the calls of the source. The call rests on the fitted dose curve; in most records, active means well fitted activation curve with a large enough effect in the repeat runs; inconclusive means weak or mixed curves; inactive means flat fitted curve, though single readings scatter.
Assay: A CellTox Green Cytotoxicity Assay to monitor cytotoxicity in HepG2 cells - 8 hour (AID 1224890); further: nearly all actives have a fitted effect of over 45% in size
Conditions: CellTox Green fluorescence; series mostly up to 76.8 µM; cytotoxicity increase: at the top concentration
Source text: National Center for Advancing Translational Sciences [NCATS]
NIH Chemical Genomics Center [NCGC]
U.S. Environmental Protection Agency [EPA]
National Institutes of Environmental Health Sciences [NIEHS]
National Toxicology Program [NTP]
Cell-based models are critical for drug discovery. Determining the natural cytotoxic effects resulting from test compounds is an essential research activity. A CellTox Green Cytotoxicity Assay to monitor cytotoxicity in real time of continues cell culture during 40 hours of the compound treatment was used to screen Tox21 10K library compounds in HepG2 cells. CellTox Green Cytotoxicity Assay is a nonlytic, homogeneous, biofluorescent method to measure cytotoxicity in cell culture after experimental manipulation. The assay system uses a proprietary asymmetric cyanine dye that is excluded from viable cells but preferentially stains the dead cell's DNA. […] Viable cells produce no appreciable increases in fluorescence. Therefore, the fluorescence signal produced by the binding interaction with dead cell DNA is proportional to cytotoxicity.
The mixture of HepG2 cell suspension and reagents were dispensed at 600cells/6 ul/well in 1536-well tissue culture treated black solid bottom plates using a Multidrop dispenser. After the assay plates were incubated at a 37 C/5% CO2 incubator for 5 hours, 23 nL of compounds dissolved in DMSO, positive and negative controls was transferred to the assay plate by a pintool work station. The plates were incubated at 37 C for 40 hours. The fluorescence intensity were measured at 0h, 8h, 16h, 24h, 32h and 40h time points using ViewLux plate reader during compound treatment.
On the % scale 0 is the no-effect control and ±100 the full control effect.

Compound | cytotoxicity increase
CC(=O)OCCN(CCOC(C)=O)c1ccc(N=Nc2ccc([N+](=O)[O-])cc2C#N)cc1 | -18.6% (inactive)
O=C=Nc1ccc(Cl)c(Cl)c1 | 2.24% (inactive)
N#CCCN(CCO)CCO | 1.03% (inactive)
Cc1cccc(O)c1N | -12.9% (inactive)
CC(C)(O)c1ccc(CNC(=O)c2cccnc2Oc2ccc3nonc3c2)cc1 | -0.151% (inactive)
CC(C)(C)C(=O)C(=O)O | 5.26% (inactive)
CCCCCCCCOc1ccc(C(=O)O)cc1 | -18.4% (inactive)
CCCCCCCC/C=C\CCCCCCCCCCCC(=O)O | -4.2% (inactive)
COC(=O)CCS | -0.464% (inactive)
Clc1ccc(Nc2nnc(Cc3ccncc3)c3ccccc23)cc1 | -1.63% [at 35.3 µM] (inactive)
CC(C)(c1ccccc1)c1ccccc1 | 1.94% (inactive)
CO/N=C(/C(=O)N[C@@H]1C(=O)N2C(C(=O)O)=C(COC(N)=O)CS[C@H]12)c1ccco1 | 4.5% (inactive)
CN1C(=O)c2ccccc2C1=O | -9.08% (inactive)
CCCCCC[C@@H](O)C/C=C\CCCCCCCC(=O)O | -0.0851% (inactive)
C=CC(=O)OCC1CC2CC1C1CCC(COC(=O)C=C)C21 (stereo not given) | 2.1% (inactive)
CC(C)(C)CC(=O)OCC(=O)[C@@]1(O)CC[C@H]2[C@@H]3CCC4=CC(=O)C=C[C@]4(C)[C@H]3[C@@H](O)C[C@@]21C | 0.939% [at 35.3 µM] (inactive)
O=c1[nH]c2ccc(Cl)cc2o1 | -11.1% (inactive)
O=C(O)C[C@H](NC(=O)OCc1ccccc1)C(=O)O | -1.38% (inactive)
C1C[C@@H]2[C@H]3CC[C@H](C3)[C@@H]2C1 | 0.393% (inactive)
C/C=C\C/C=C/CCCCCCCCOC(C)=O | -8.67% (inactive)

Compound | cytotoxicity increase
CCCCOc1ccc(OCCCN2CCOCC2)cc1 | -5.93% [at 35.3 µM] (inactive)
O=C(O)CCCCCCCCCCCBr | -12.1% (inactive)
CCCCCCNC(=O)n1cc(F)c(=O)[nH]c1=O | 0% [at 35.3 µM] (inactive)
CS(=O)(=O)c1ccc(-c2cn3ccccc3n2)cc1 | 18.5% [at 35.3 µM] (inactive)
O=C1c2ccccc2C(=O)C1c1ccc(Br)cc1 | 5.62% [at 35.3 µM] (inactive)
CC[N+](CC)(CCNC(=O)C(=O)NCC[N+](CC)(CC)Cc1ccccc1Cl)Cc1ccccc1Cl | 2.29% [at 35.3 µM] (inactive)
O=[N+]([O-])c1ccc(O/N=C/c2cc(Br)c(O)c(Br)c2)c([N+](=O)[O-])c1 | 8.04% (inactive)
COc1ccccc1N1CCN(CCCCNC(=O)c2ccc(-c3ccc(C(C)=O)cc3)cc2)CC1 | 8.67% [at 35.3 µM] (inactive)
CN(C)CCC=C1c2ccccc2C=Cc2ccccc21 | 12.8% [at 35.3 µM] (inactive)
NNC(=O)CP(=O)(c1ccccc1)c1ccccc1 | -14.2% [at 35.3 µM] (inactive)
Oc1cccc(Nc2ccccc2)c1 | -1.58% (inactive)
CC1(C)[C@H](C(=O)O)N2C(=O)C[C@H]2S1(=O)=O | -21.1% [at 35.3 µM] (inactive)
CC(=O)OCC(=O)NCCCOc1cccc(CN2CCCCC2)c1 | 6.06% [at 35.3 µM] (inactive)
C[C@@H](O)[C@H]1C(=O)N2C(C(=O)O)=C([C@H]3CCCO3)S[C@H]12 | -23.6% [at 35.3 µM] (inactive)
CC(C)C[C@H](NC(=O)[C@H](CCc1ccccc1)NC(=O)CN1CCOCC1)C(=O)N[C@@H](Cc1ccccc1)C(=O)N[C@@H](CC(C)C)C(=O)[C@@]1(C)CO1 | 1.57% [at 35.3 µM] (inactive)
Oc1cccc(O)c1O | -8.49% (inactive)
C[C@H]1c2cccc(O)c2C(O)=C2C(=O)[C@]3(O)C(O)=C(C(N)=O)C(=O)[C@@H](N(C)C)[C@@H]3[C@@H](O)[C@@H]21 | 1.66% [at 35.3 µM] (inactive)
CC(C)=CCC/C(C)=C/CC/C(C)=C/CCC(=O)OC/C=C(\C)CCC=C(C)C | 1.93% [at 35.3 µM] (inactive)
C=C(C)C(=O)OCCOCCOC(=O)C(=C)C | -0.831% (inactive)
CCCCN(CCCC)C(C(N)=O)c1ccc(OC)cc1 (stereo not given) | -15.3% [at 35.3 µM] (inactive)
